Among the data in PubChem BioAssay AID1946 (Johns Hopkins Ion Channel Center, 2009) are activity change vs negative control values, retold here.

Screen size: about 2,400 compounds; about 180 (7.5%) were called active. The sample as a whole holds a higher share of actives than the screen did. A number with no mark means an inactive call.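 Rule for the calls: active = readout below zero, meaning a drop past 3 SD under the dofetilide-free negative control mean; inactive = the rest.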

Potassium voltage-gated channel subfamily KQT member 2 (Rattus norvegicus), sequence (O88943 whole entry, looked up): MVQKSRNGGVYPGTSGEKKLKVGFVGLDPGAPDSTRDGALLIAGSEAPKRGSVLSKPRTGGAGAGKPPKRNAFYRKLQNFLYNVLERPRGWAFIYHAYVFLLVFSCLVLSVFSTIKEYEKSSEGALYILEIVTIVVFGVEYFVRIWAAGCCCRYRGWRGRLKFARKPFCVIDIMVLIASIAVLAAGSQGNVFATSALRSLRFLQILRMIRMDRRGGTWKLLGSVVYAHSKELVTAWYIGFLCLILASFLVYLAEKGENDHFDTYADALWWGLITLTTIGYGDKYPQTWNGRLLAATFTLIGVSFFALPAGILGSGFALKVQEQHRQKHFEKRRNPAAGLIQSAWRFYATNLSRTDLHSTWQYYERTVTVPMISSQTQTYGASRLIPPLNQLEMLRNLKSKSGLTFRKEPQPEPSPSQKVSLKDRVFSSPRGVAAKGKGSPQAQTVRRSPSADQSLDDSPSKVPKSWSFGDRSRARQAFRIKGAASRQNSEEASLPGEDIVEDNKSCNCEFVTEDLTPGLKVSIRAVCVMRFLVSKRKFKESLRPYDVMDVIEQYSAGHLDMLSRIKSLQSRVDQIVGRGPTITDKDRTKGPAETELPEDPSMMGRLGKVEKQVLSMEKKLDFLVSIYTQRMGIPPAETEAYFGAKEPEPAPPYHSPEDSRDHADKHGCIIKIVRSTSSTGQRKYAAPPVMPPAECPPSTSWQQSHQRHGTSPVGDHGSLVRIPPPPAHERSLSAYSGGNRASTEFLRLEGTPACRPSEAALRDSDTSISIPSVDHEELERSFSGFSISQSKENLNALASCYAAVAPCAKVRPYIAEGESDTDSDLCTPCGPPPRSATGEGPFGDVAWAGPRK

This assay has as its target Potassium voltage-gated channel subfamily KQT member 2 (Rattus norvegicus) (UniProt O88943). Put plainly: rat KCNQ2 channel inhibition by compounds alone, confirmation, counter-screen for hERG block protector project, cell-based, CHO, FluxOR thallium flux (AID 1946). To be noted: CHO-KCNQ2 cells, FluxOR thallium flux fluorescence; at 10 µM; hits give low values; zero marks the 3-SD hit cutoff.
Regarding `O=C(NC(=S)Nc1nc2ccc(F)cc2s1)c1ccco1`, the activity change vs negative control is 82.7%.

Consider `Cc1sc2nc(CN3CCOCC3)[nH]c(=S)c2c1C`, for which the activity change vs negative control is 108%.

`O=c1c2cc(Cl)ccc2nc(-c2ccc([N+](=O)[O-])cc2)n1O`: the activity change vs negative control is 54.4%.

As for `O=C(NC(=S)Nc1cccc(C(F)(F)F)c1)c1csnn1`, the activity change vs negative control was 138%.

As for `ON/C=N/C(=S)Nc1ncc(C(F)(F)F)cc1Cl`, the activity change vs negative control was 49.3%.

With `Cn1c(NNC(=O)C(c2ccccc2)c2ccccc2)cc(=O)n(C)c1=O`, the activity change vs negative control is 12.8%.

Regarding `CC1CCCCC1NC(=S)NC(=O)c1cccs1` (stereo not drawn), the activity change vs negative control is 49.2%.

Consider `Cc1ccc(S(=O)(=O)NC(=S)NC2CCCCC2)cc1`, for which the activity change vs negative control was 19.8%.

With `c1ccc(-c2n[nH]c(-c3ccccn3)n2)cc1`, the activity change vs negative control was 20.5%.

Take `C/C(=N\Nc1nc2ccccc2nc1C)c1ccccc1O`: the activity change vs negative control is 35.1%.

Regarding `O=c1c2cc(Cl)ccc2nc(-c2ccccc2)n1O`, the activity change vs negative control was 56.6%.

Take `Cc1ccc(C(=O)O)cc1-c1ccc(/C=C2\SC(=O)N(CC(=O)Nc3ccccc3)C2=O)o1`: the activity change vs negative control was 1.7%.

Consider `COc1ccc(C(=O)Nc2ccccc2C(=O)O)cc1Cl`, for which the activity change vs negative control was 19.2%.

`C=CCn1c(SCc2ccc(C(=O)O)cc2)nc2sc(C)c(C)c2c1=O`: the activity change vs negative control is 68%.

For `O=C(COC(=O)C1CCC(=O)N1)Nc1cc(Cl)ccc1Cl` (stereo not drawn), the activity change vs negative control was 4.6%.

`COc1ccc(NC(=S)NC(NC(=O)c2cccc3ccccc23)C(Cl)(Cl)Cl)c([N+](=O)[O-])c1` (stereo not drawn): the activity change vs negative control was -0.3% (active).

As to `C=CCn1c(O)c(N=NC(=S)Nc2ccccc2F)c2cc(S(=O)(=O)N3CCOCC3)ccc21`, the activity change vs negative control was -2.3% (active).

Consider `S=c1nc(C2CC2)[nH]c2ccccc12`, for which the activity change vs negative control was 58.2%.

Take `C=CCN(c1ccc(C(=O)NC(C)C)cc1)S(C)(=O)=O`: the activity change vs negative control is -2.3% (active).

For the molecule `O=c1cc(-c2ccccc2)cc(-c2ccccc2)n1O`, the activity change vs negative control was 72.2%.

As for `O=C(Nc1cccc(N=Cc2cc(Cl)cc(Br)c2O)c1)c1ccco1`, the activity change vs negative control is 53.8%.

On to `CC12CCC(C(=O)NCc3ccc4c(c3)OCO4)(CC1=O)C2(C)C` (stereo not drawn), for which the activity change vs negative control is 9.1%.

Consider `Cc1ccc(S(=O)(=O)Nc2ccc(O)c3ccccc23)c(C)c1`, for which the activity change vs negative control was -3.3% (active).

As for `CCc1cc2cc(C)cc(C)c2[nH]c1=S`, the activity change vs negative control was 29.9%.

In the case of `Cc1cc(F)c(F)c(C(=O)N2CCOCC2)c1`, the activity change vs negative control is 7.3%.

`O=c1c2c3c(sc2[nH]c(=S)n1Cc1ccco1)CCC3`: the activity change vs negative control is 56.4%.

For `CCN(CC)C(=S)NC(=O)c1ccc(OC)c(Br)c1`, the activity change vs negative control was 16.8%.

With `O=C(NC(=S)N1CCN(c2nc(-c3ccccc3)cs2)CC1)c1cncc(Br)c1`, the activity change vs negative control was 76.4%.

As to `CCOC(=O)c1c(NS(C)(=O)=O)sc2c1CCC(C)C2` (stereo not drawn), the activity change vs negative control was 40.9%.

With `CCCN(CCC)C(=S)NC(=O)c1ccc(Cl)cc1Cl`, the activity change vs negative control was 78%.

Turning to `CCOC(=O)C1=NN(C(=O)c2ccc(C)cc2)C(O)(c2ccc(Cl)cc2)C1` (stereo not drawn), the activity change vs negative control was 110%.

For `Cc1ccc(N/C=C/C(=O)c2cccs2)cc1`, the activity change vs negative control was 5%.

Turning to `Cc1ccc(-c2nc3ccccc3c(=O)n2O)cc1`, the activity change vs negative control is 29.3%.

Regarding `O=c1[nH]c2ccccc2nc1C(F)(F)C(F)F`, the activity change vs negative control is 15.2%.

On to `CCOC(=O)N/N=C/C=C/c1ccccc1[N+](=O)[O-]`, for which the activity change vs negative control is 28.8%.

For the molecule `O=C(CCCOc1ccc(Cl)cc1Cl)Nc1ccccc1C(=O)O`, the activity change vs negative control is -11.5% (active).

In the case of `O=C(NC(=S)N(CCCCO)C1CCCCC1)c1sc2ccccc2c1Cl`, the activity change vs negative control is 53.8%.

In the case of `Cn1c(=O)c(Sc2ccccc2)c(O)c2ccccc21`, the activity change vs negative control was 23.4%.

Consider `Cc1cc(Cl)ccc1OC(C)C(=O)NCCc1ccc2c(c1)OCCO2` (stereo not drawn), for which the activity change vs negative control was -9.4% (active).

For `COc1ccc(N(CC(=O)NCc2cccnc2)S(=O)(=O)c2ccccc2[N+](=O)[O-])c(OC)c1`, the activity change vs negative control was 4.1%.

In the case of `COC(=O)c1ccc(NC(=O)COC(=O)C2CC(=O)N(Cc3ccccc3)C2)cc1` (stereo not drawn), the activity change vs negative control was -5.2% (active).

Turning to `COc1cc(/C=C2/C(=O)NN(c3ccc(Cl)c(Cl)c3)C2=O)cc([N+](=O)[O-])c1O`, the activity change vs negative control was 10.8%.

As for `COc1cccc2sc(Nc3nc(-c4ccccn4)cs3)nc12`, the activity change vs negative control was 34.8%.

In the case of `COc1ccccc1NC(=O)C(=O)NNC(=O)c1ccco1`, the activity change vs negative control was 47.8%.

Take `Cc1cccc(C(=O)NC(=S)N2CCc3ccccc3C2)c1`: the activity change vs negative control was 50.3%.

For `Cc1c(C(=O)NNC(=O)c2ccncc2)oc2ccc(Br)cc12`, the activity change vs negative control is -1.5% (active).

Regarding `N#Cc1cc(-c2ccccc2)nnc1Oc1ccccc1`, the activity change vs negative control is -0.2% (active).

`CCOC(=O)N1CCC(N2C(=O)c3ccccc3C2Nc2cccnc2)CC1` (stereo not drawn): the activity change vs negative control is 27.6%.

Take `Cc1ccnc(SCCn2c(N3CC(C)OC(C)C3)nc3c2c(=O)n(C)c(=O)n3C)n1` (stereo not drawn): the activity change vs negative control was -2% (active).

For `O=C(NC(=S)Nc1cccnc1)c1cc2ccccc2o1`, the activity change vs negative control is 31.9%.

With `CCCn1c(SCC(=O)N2CCN(C(C)=O)CC2)nc2sc3c(c2c1=O)CCC3`, the activity change vs negative control was 51.5%.

As to `CC(C)(C)C1(O)CC(C(F)(F)F)=NN1C(=O)Cc1ccc([N+](=O)[O-])cc1` (stereo not drawn), the activity change vs negative control was 10.6%.

Regarding `COc1ccc(S(=O)(=O)N2CCCC(C(=O)Nc3ccc(OC)c(OC)c3)C2)cc1` (stereo not drawn), the activity change vs negative control was 5.6%.

With `O=C1CSC(=S)N1/N=C/c1cc(Br)ccc1O`, the activity change vs negative control was 21.5%.

Regarding `CC(=O)Nc1ccc(S(=O)(=O)N2CCC(NC(=O)c3ccccc3)CC2)cc1`, the activity change vs negative control is 9.4%.

`CC1CN(C(=S)NC(=O)c2ccc(Cl)cc2)CC(C)O1` (stereo not drawn): the activity change vs negative control was 28.2%.

As to `CC(C)OC(=O)c1c(NC(=O)c2ccco2)sc2c1CCCCC2`, the activity change vs negative control is 3.9%.

Turning to `O=C(CCc1ccccc1)NC(=S)Nc1cc(C(F)(F)F)ccc1N1CCOCC1`, the activity change vs negative control was -15.9% (active).

In the case of `Cn1nc(C(F)(F)F)c(-c2ccc(Br)cc2)c1NC(=O)c1cccnc1`, the activity change vs negative control is -6.8% (active).

Regarding `COc1ccc(N2CC(C(=O)OCC(=O)Nc3ccccc3C)CC2=O)cc1` (stereo not drawn), the activity change vs negative control was 9%.

With `O=C(NC(=S)NCc1ccccc1)c1ccc(Br)o1`, the activity change vs negative control was 93.4%.

For `NC(=O)c1cccc(N=Cc2cc(Cl)cc(Cl)c2O)c1`, the activity change vs negative control was 43.3%.

Take `O=C(COc1ccc(Cl)cc1)N1CCN(Cc2ccc3c(c2)OCO3)CC1`: the activity change vs negative control was 22.9%.

For `CCn1cc(C(=O)NCCN(C)C)c(=O)c2cc(F)c(N3CCN(C)CC3)cc21`, the activity change vs negative control was -0.9% (active).

`COc1ccccc1C(=O)Nc1ccc(C(=O)N2CCCC2)cc1`: the activity change vs negative control is 14.7%.

For `Cc1ccc(-c2nc(N)s[n+]2-c2ccccc2)cc1`, the activity change vs negative control was 42.6%.

`O=C(CSc1ncnc2c1cnn2-c1ccc(Cl)cc1)NCc1ccc2c(c1)OCO2`: the activity change vs negative control was 12%.

`CCOC(=O)c1c(-c2ccccc2)csc1NC(=S)NC`: the activity change vs negative control was 42%.

As for `S=c1[nH]cnc2scc(-c3ccc(Cl)cc3)c12`, the activity change vs negative control is 49.5%.

`Cc1ccc(C(C(=O)NC(C)(C)C)N(Cc2cccnc2)C(=O)C(=O)NC2CCCCC2)o1` (stereo not drawn): the activity change vs negative control is 14.9%.

Regarding `O=C(NC(=S)N1CCCc2ccccc21)c1ccc(Br)cc1`, the activity change vs negative control is 49.6%.

With `CC(NC(=O)c1ccc(Br)cc1)c1ccc2c(c1)CCCC2` (stereo not drawn), the activity change vs negative control was 62.8%.

For the molecule `Cc1ccccc1C(=O)NNC(=O)C(=O)Nc1cccc(Cl)c1C`, the activity change vs negative control was 40.7%.

Turning to `Cc1ccc(C(=O)NNC(=S)NC(=O)c2ccc(Cl)cc2)cc1`, the activity change vs negative control is 0.8%.

With `Cc1ccc(-n2nc3ccc(N)cc3n2)c(C)c1`, the activity change vs negative control was -14.5% (active).

With `COc1cc(/C=C2/SC(=S)N(CC(=O)O)C2=O)ccc1OCC(=O)Nc1ccc(C)c(C)c1`, the activity change vs negative control was -3.8% (active).

For the molecule `COc1ccc2c(c1)O[C@@H](c1cccc(C(F)(F)F)c1)[C@H](OC(=O)NCCc1ccc(OC)c(OC)c1)C2=O`, the activity change vs negative control is 20.4%.

For `CCOC(=O)c1sc2ncnc(NCC(c3cccs3)N(C)C)c2c1C` (stereo not drawn), the activity change vs negative control is 61%.

On to `CS(=O)(=O)N(CCc1ccccc1)CC(=O)N1CCN(c2ccc(F)cc2)CC1`, for which the activity change vs negative control was 1.7%.

Take `Cc1nn(CC(=O)Nc2ccc(C(=O)N3CCCC3)cc2)c(=O)c2ccccc12`: the activity change vs negative control was 32.9%.

In the case of `COc1cc(C2NC(=O)NC(C)=C2C(=O)OCC2CCCCC2)ccc1O` (stereo not drawn), the activity change vs negative control was 7.4%.

Consider `O=C(CN1CCCCCCC1)Nc1cccc(Cl)c1Cl`, for which the activity change vs negative control was -6.4% (active).

As for `O=C(Cn1c(=O)c2cccn2c2ccccc21)NCCc1ccc(Cl)cc1`, the activity change vs negative control is -3.5% (active).

For the molecule `Cc1ccc(N=Cc2cc(Cl)cc(Cl)c2O)nc1`, the activity change vs negative control was 53.9%.

Turning to `COc1ccc(/C=C2\SC(=N)N(c3nccs3)C2=O)cc1OC`, the activity change vs negative control is 6.8%.

With `S=C(Nc1ccc(Cl)cc1)c1nc2ccccc2s1`, the activity change vs negative control is 22%.

As to `COc1cc(-c2nnc(SCC(=O)O)n2-c2ccccc2)cc(OC)c1OC`, the activity change vs negative control is 0.6%.

For the molecule `CCNC(=S)Nc1nc2c(cc1C(=O)OCC)CCCC2`, the activity change vs negative control was 29.4%.

On to `O=C(C1CCN(S(=O)(=O)c2cc(Cl)ccc2Cl)CC1)N1CCOCC1`, for which the activity change vs negative control was 1.9%.

As to `N#Cc1c(-c2ccc(Cl)cc2)cc(-c2cccs2)nc1SCC(=O)O`, the activity change vs negative control was -10.2% (active).

Take `COc1ccc(/C=C2\SC(c3ccc(C)cc3)=NC2=O)cc1OC`: the activity change vs negative control is -3.2% (active).

On to `COc1ccc(NC(=O)CN2C(=O)S/C(=C/c3cccn3-c3ccc(C(=O)O)cc3)C2=O)cc1`, for which the activity change vs negative control was 1%.

As for `Cn1ncc2c(O/N=C(\N)c3ccc(C(F)(F)F)cc3)ncnc21`, the activity change vs negative control is 7.4%.

As for `Cc1cc(OCc2ccc(C(=O)Nc3ccc(C(=O)O)cc3)o2)ccc1Cl`, the activity change vs negative control was 5.6%.

With `Cc1ccc(C(=O)Nc2nc(=O)n(C)s2)cc1`, the activity change vs negative control is 15.9%.

Take `N#C/C(=N/Nc1ccc([N+](=O)[O-])cc1)C(=N)N1CCCCC1`: the activity change vs negative control was 17%.

With `O=C(NC(=S)NCCc1ccccc1)c1cccc(Cl)c1`, the activity change vs negative control was 5.4%.

For `O=C(N=Nc1c(O)[nH]c2ccc([N+](=O)[O-])cc12)c1cc(-c2ccccc2Cl)nc2ccccc12`, the activity change vs negative control is 3.8%.
